ChEMBL document CHEMBL4513216, “Probing the Open Global Health Chemical Diversity Library for Multistage-Active Starting Points for Next-Generation Antimalarials” (ACS Infect Dis, 2020)
The whole screen tested about 69,000 compounds, of which about 8,600 (12%) showed an effect of 50% or more. For the sample, strong results were picked, then their nearest neighbours and some compounds at random.

Test system: Plasmodium berghei
Assay: Screen against P. berghei liver stage (PbLuc), transformed with Luciferase, at 10uM
Format: functional, HepG2
Conditions: tested at 10 uM

Compound	INHIBITION [%]
CCN1CCN(C2CCN(Cc3noc(C4CC4)n3)CC2)C1=O	35.9
CCN1CCN(C(=O)c2cc(C(F)(F)F)n[nH]2)[C@H]2CS(=O)(=O)C[C@H]21	33.7
COc1ccccc1N1CCC(N2CCOCC(CO)C2)CC1 (stereo unspecified)	39
Cc1oc(-c2nc(C#N)c(NC(C)(C)C)o2)cc1S(=O)(=O)N1CCCC1	40.1
CC(C(=O)O)n1nc(C(F)(F)F)c(Cl)c1C1CC1 (stereo unspecified)	7.3
C[C@@]1(O)CCN(C2CCOCC2)C[C@H]1n1ccc(=O)[nH]c1=O	10.95
CCc1ncnc(N2CCCC(c3cc(C(N)=O)[nH]n3)C2)c1F (stereo unspecified)	-24
CN(C)CCN1C(=O)CO[C@@H]2CN(c3ncc(F)cn3)C[C@H]21	17.2
CCC(CCNCc1cnc(C2CCC2)s1)N1CCCC1=O (stereo unspecified)	53.4
CCc1noc(CN(CC)C(=O)C2CC(=O)N(Cc3ccncc3)C2)n1 (stereo unspecified)	53.2
COc1cccc(-c2cnc3n2CCC32CCN(S(C)(=O)=O)CC2)c1	39.3
Cc1nc(CN2CCN(c3cc(CCN)ncn3)CC2)cs1	17.2
Cc1nc([C@H]2C[C@@H]3CCN(Cc4ccc5c(c4)OCO5)C[C@H]3O2)no1	59.3
Cc1cc(S(=O)(=O)NC(C)(C)CN)c(F)cc1F	37.6
c1cnc(-c2nc(CN3CCN(CC4CC4)CC3)cs2)nc1	77.85
Cc1cc(C)cc(C(=O)Nc2cn[nH]c2)c1	7.77
c1nc(N2CCOC(Cn3cncn3)C2)c2cc[nH]c2n1 (stereo unspecified)	33.8
CN1CCc2ncc(CNC(=O)c3cccn3C)n2CC1	20.9
CCn1cc(CCC(=O)NCc2csc(C3CC3)n2)c(C)n1	22.9

Compound	INHIBITION [%]
CC1(C(=O)N2CCN(C3CCCC3)CC2)CNCCO1 (stereo unspecified)	-21.4
O=C(NCc1nncn1C1CCCCC1)C1COc2ccccc2C1 (stereo unspecified)	32.4
C=Cn1ncc(CN2C[C@@H]3CCCN3C[C@H]2CCSC)c1C	30.1
C[C@]1(O)CN(CC(=O)N2CCCC2)CC[C@@H]1Oc1cccc(F)c1	41.2
O=C(NCCCn1cncn1)c1ccc(-c2ccco2)[nH]c1=O	56.3
Cc1ccc(F)c(N2CCCC(Nc3nccn4cnnc34)C2=O)c1 (stereo unspecified)	52.7
CS(=O)(=O)N1CCCn2nc(CNc3ncccn3)cc2C1	34.9
COCCN1CCO[C@H]2CCN(C(=O)c3cccs3)CC[C@@H]21	-18.3
Cc1nn(C)cc1C1CC(=O)Nc2c1cnn2C(C)(C)C (stereo unspecified)	-16.5
CC(C)(C)n1nc(C2CC2)cc1C(=O)NC1CCN(CC(N)=O)CC1	56
Oc1nc(N2CCOCC2)nc2c1CCN(Cc1ccccc1)CC2	35.2
Cc1sc2nc(CCN)nc(N3CCS(=O)(=O)CC3)c2c1C	31.3
c1cc(CN2CCc3ncc(CN4CCCCC4)n3CC2)cs1	20.9
CC(C)CC(=O)N1Cc2ccccc2CC1C(=O)Nc1nccs1 (stereo unspecified)	31.6
Cc1cc(C(=O)CN2CCN(c3cnccn3)CC2)c(C)n1C(C)C	17.7
CCS(=O)(=O)N1CCc2ccc(NC(=O)NC3CCCCC3)cc21	8.41
Cc1nc(CN2C[C@@H]3CN(C(=O)[C@H]4CCCO4)C[C@@H]3C2=O)cs1	19.4
COC(=O)CN(C(=O)c1cc(C(C)C)no1)c1cccc(F)c1	7.38
c1ccc(COC2CCN(Cc3cc4n(n3)CCCNC4)CC2)nc1	37.9

Compound	INHIBITION [%]
Cc1nc(C)c(C(=O)NCCOc2ccc(C(F)(F)F)cn2)o1	64.4
O=C(c1cccc(-c2ccc(F)cc2)c1)N1CCC2(CC1)[C@H](O)C[C@@H]2O	-8.47
Cc1ncsc1-c1nnc(C2CCN(CC3CCCCC3)CC2)o1	-18.4
c1cc(-c2c[nH]c([C@@H]3COCCN3Cc3ncc[nH]3)n2)ccn1	54.7
COCC(=O)N1CCCN(Cc2cc(O)c3ccccc3n2)CC1	32.1
CNC(=O)NC(=O)CSC(C)c1ccccc1F (stereo unspecified)	55
O=C(NCCCNC(=O)c1cccc(O)c1)NCc1ccccc1F	-1.58
CCN(Cc1ccco1)C(C)c1nc(C)no1 (stereo unspecified)	-97.2
N#Cc1cccnc1OC1CCN(S(=O)(=O)c2ccc(F)c(Cl)c2)CC1	64.3
CN(Cc1ccoc1)C(=O)Cn1ncc(N(C)C)cc1=O	50.5
Cc1nn(C)c(Cl)c1C(=O)NCc1cccnc1N1CCOCC1	-13
Cc1cc(C)c(C#N)c(NCCn2cnnc2C(C)C)n1	58.9
Cc1nccn1CCC1CCCCN1C(=O)c1ccc2nonc2c1 (stereo unspecified)	-17.5
CS(=O)(=O)CCOCCNc1ccc(C(F)(F)F)cc1C#N	-13.4
Cc1cc(N2CCCC2c2nnc3n2CCCCC3)nc(N)n1 (stereo unspecified)	63.6
Cn1nnc2c1CCN(CC1CC1)C2COCC1CC1 (stereo unspecified)	38.5
O=C(NCc1cc2ccccc2[nH]1)C1CCCN(C(=O)N2CCCC2)C1 (stereo unspecified)	3.87
O=C(Cn1cccnc1=O)NC(Cc1ccsc1)c1ccccn1 (stereo unspecified)	41.5
